Compounds with a hit are over-represented: about 10% of the library has one in this group of screens.
CtBP-E1A inh: CtBP/E1A binding inhibition | AlphaScreen GST-E1A/His-CtBP binding, 1536-well; active compounds read low | 0.49% of 340,000 active | AID 651724 | activity change, % (no concentration beside the values); in the data active = activity change below about -65%; inconclusive = mostly about -30% to -63%
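AlphaScreen with 125 nM GST-E1A and 125 nM His-CtBP (5X stocks) in Tris pH 8.0, 300 mM NaCl, BSA, Tween 20, TCEP. Compounds preincubated 2 h at 37 deg C, then glutathione donor/nickel acceptor beads added for 1 h at 37 deg C in dark.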
BAZ2B block: BAZ2B (human) inhibition | Q9UIF8 | AlphaScreen BAZ2B-H3K14Ac peptide displacement | Potency, µM (series often up to 114 µM), most hits filed as inhibitors | 4.4% of 360,000 active; note: nearly all actives have a fitted effect of over 60% in size
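Compounds, titrated to a top concentration of 110 uM, were incubated 30 min at room temperature with preformed BAZ2B/acetyl-K14 H3 peptide complex (50 nM each). Proximity signal was measured by AlphaScreen after 20 min with beads.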
G9a block: blocks human histone lysine methyltransferase G9a. Q96KQ7. G9a H3K9 monomethylation, AlphaScreen, 2 h. Potency, µM (highest dose often 102 µM), hits mostly inhibitors. 8.8% of 350,000 active; note: nearly all actives have a fitted effect of over 75% in size
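Chemiluminescent proximity detection of H3K9 monomethylation, read after 10 min bead incubation in the dark. Reaction: 20 nM G9a, 500 nM biotin-H3K9 peptide, 20 uM SAM cofactor, 2 h, room temperature, following 15 min enzyme-compound preincubation.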
Six1-Eya2 inh: blocks human Six1 binding to Eya2. Q15475+O00167. AlphaScreen GST-Six1/His-Eya2 binding, biochemical; active compounds read low. activity change, % (concentration not given with the values). 0.56% of 360,000 active; in the data active = activity change below about -65%; inconclusive = mostly about -30% to -63%
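Six1/Eya2 binding was read as AlphaScreen signal after compounds were pinned into GST-Six1 plus His-tagged Eya2 (5X stock 250/500 nM) in pH 8.0 Tris/NaCl/TCEP buffer, beads added, then incubated 1 h, 37 C, dark.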
JMJD2A Tudor: JMJD2A Tudor domain (human) inhibition | AlphaScreen JMJD2A-Tudor / H3K4me3 peptide binding | Potency, µM (doses to about 114 µM), most hits filed as inhibitors | 4.4% of 390,000 active; note: nearly all actives have a fitted effect of over 50% in size
HP1b chromo inh: HP1-beta chromodomain-methylated histone interaction inhibition | AID 540317 | 0.56% of 390,000 active | AlphaScreen HP1-beta / biotin-H3K9me3 peptide binding | Potency, µM (titrated, usually from 114 µM), most hits filed as inhibitors | P83916; note: nearly all actives have a fitted effect of over 70% in size
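Compound inhibition of the preformed complex between 50 nM HP1-beta and 50 nM biotinylated H3K9me3 peptide was read by AlphaScreen. Buffer was PBS pH 7.4 with 0.01% Tween-20. Incubations ran 30 min at room temperature, with 10 ug/mL donor/acceptor beads.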
A number is an active result; . = inactive; ? = inconclusive; / = no result shown; ! = not confirmed by another sample; [ ] = remark or other dose. Unless noted, calls come from the whole dose curve; as a rule, active = well fitted inhibition curve with a large enough effect; inconclusive = small, poorly fitted or top-dose-only effect; inactive = no such curve, though single readings can be large or run the other way.

SMILES	CtBP-E1A inh	BAZ2B block	G9a block	Six1-Eya2 inh	JMJD2A Tudor	HP1b chromo inh
Cc1cc(C)c(NC(=O)Cn2c(=O)n(CCC(=O)NCc3ccccc3Cl)c(=O)c3sccc32)c(C)c1	/	.	.	/	.	.
CCOC(=O)C1CCCN(S(=O)(=O)c2ccc3c4c2CC(=O)N4CC(C)S3)C1 (centres undefined)	.	.	45µM	.	.	.
Cc1nnc(N2C(=O)C(=O)/C(=C(/O)c3ccc4c(c3)OCCO4)C2c2ccc([N+](=O)[O-])cc2)s1 (centres undefined)	/	?	28µM	/	/	/
COc1ccc(OC)c(NC(=O)C(CC(=O)O)NCc2ccco2)c1 (centres undefined)	.	.	?	.	45µM	.
COC(=O)C1=CN(c2ccc(C(C)(C)C)cc2)C(N)=C(C#N)C1c1ccccc1F (centres undefined)	.	/	/	.	/	/
COc1ccc(OC)c(S(=O)(=O)N2CCN(S(=O)(=O)c3ccc4c(c3)OCCO4)CC2)c1	/	/	/	/	.	/
Cc1cccnc1NC(=O)CCCNC(=O)c1ccc(Cl)cc1	.	.	.	.	.	.
CCCCNC(=O)CCCn1c(=S)[nH]c2cc3c(cc2c1=O)OCO3	.	.	.	.	.	.
CC1=C(C(=O)O)N2C(=O)C(NC(=O)c3c(F)cccc3F)C2SC1 (centres undefined)	.	?	45µM	.	.	.
Cc1[nH]n(C(N)=S)c(=O)c1N=Nc1ccc([N+](=O)[O-])cc1Cl	.	28µM	25µM	.	?	?
Cc1ccc(C(=O)COC(=O)CSc2cccc3cccnc23)c(C)c1	-77	/	/	.	.	.
CCOC(=O)Nc1ccc2c(c1)N(C(=O)N1CCN(C)CC1)c1ccccc1CC2	/	.	.	.	.	.
CC(C)NC(=O)C1(C)CN(S(C)(=O)=O)CC(=O)N1C1CC1 (centres undefined)	.	/	/	.	/	/
COc1ccc(-n2c(Cc3cccn3C)nnc2SCC(=O)N2CCCC2)cc1	.	.	44.7µM	.	.	.
CCOC(=O)c1c(Nc2cc(C)cc(C)c2)nnc(-c2ccccc2)c1-c1ccccc1	/	.	3.55µM	/	?	.
Cc1cc(C)n(CCC(=O)N=Nc2c(O)[nH]c3ccccc23)n1	.	.	?	.	.	.
O=C(C1=NN[C@@H]2C(=O)N(c3cccc(C(F)(F)F)c3)C(=O)[C@H]12)c1cnccn1	.	.	40µM	.	?	.
COc1ccc(NC(=S)NNC(=O)c2ccc(S(=O)(=O)N3CCOCC3)cc2)cc1	.	.	40µM	.	.	.
O=C(N/N=C/c1ccccc1)c1cc[n+]([O-])cc1	.	.	.	.	.	.
COc1ccc(-n2c(O)c(/C=N/NS(=O)(=O)c3cc(C)ccc3C)c3ccccc3c2=O)cc1OC	.	45µM	?	.	50µM	.
O=S(=O)(c1ccc(Cl)cc1)c1nc(-c2ccccc2F)oc1NCCCN1CCOCC1	.	?	79µM	.	?	.
CC(C)N1C(=O)/C(=C/c2nc3ccccc3c(=O)n2-c2ccccc2)c2ccccc21	.	35µM	10µM	?	20µM	25µM
O=C(NCC(=O)N1CCN(S(=O)(=O)c2ccccc2)CC1)c1ccc(Br)o1	.	.	.[2.33 µM]	.	.	.
COc1ccc(CNC(=O)COC(=O)c2cncc(Br)c2)cc1	.	.	39.8µM	.	.	.
CCSC1=NC(C)(C)C=C(C)N1	.	.	.	.	.	.
SMILES	CtBP-E1A inh	BAZ2B block	G9a block	Six1-Eya2 inh	JMJD2A Tudor	HP1b chromo inh
Cc1ccc(/C=N/NC(=O)c2nnn(-c3nonc3N)c2CNc2ccccc2)cc1	.	.	.	.	22µM	.
Cc1c(C)c2cc(Cl)c(O)c(CN(C)C)c2oc1=O	.	.	.[12.7 µM]	.	17.8µM	.
Cc1ccc(C)c(N2CCN(C(=O)c3ccc(N4CCOCC4)c([N+](=O)[O-])c3)CC2)c1	.	?	45µM	.	56µM	45µM
S=c1[nH]ncn1-c1ccccn1	.	?	?	.	20µM	?
CC(C)C1Nc2ccc(C(=O)NCc3ccco3)cc2NC1=O (centres undefined)	.	.	79µM	.	.	.
O=C(NCc1ccc(Cl)cc1)c1ccc(Br)o1	/	.	17.8µM!	.	.	.
COc1cccc(N2CCN(C(=O)CCCCCNc3nc(=S)[nH]c4ccccc34)CC2)c1	?	32µM	.	?	.	.
CCOc1cc(/C=N/Nc2nnc(C)n2N)ccc1OC(C)=O	.	.	45µM	.	.	.
COc1ccc(-c2csc(Nc3ccccc3)[n+]2CC(O)c2ccc([N+](=O)[O-])cc2)cc1 (centres undefined)	.	?	14µM	.	?	?
COc1ccc(C2=NS(=O)(=O)N(C)C(C(=O)Nc3ccc(C)cc3)=C2)cc1	.	?	?	.	.	.
CCOc1ccccc1C(=O)Oc1c(Sc2ccccc2)c(C)nn1C(C)(C)C	/	.	.	/	.	.
Cc1ccc(Cl)cc1-n1ncc2c(NCCC3=CCCCC3)ncnc21	/	.	.	/	.	.
O=S(=O)(c1ccc(Br)cc1)c1nc(-c2ccco2)oc1NCCCn1ccnc1	.	50µM	45µM	?	?	.
COc1ccc(/C=C2\SC(=S)N(CCC(=O)Nc3ccc(O)cc3)C2=O)cc1	.	.	.	.	.	.
Cc1cc([N+](=O)[O-])ccc1NC(=O)c1cccc(NC(=O)C(C)C)c1	/	.	.	.	.	.
CC(C)N1C(=O)C(Cc2nc3ccccc3c(=O)n2-c2ccccc2)c2ccccc21 (centres undefined)	?	?	/	.	.	.
CCCS(=O)(=O)Nc1c(C(=O)O)[nH]c2ccc(OC)cc12	.	.	.	.	.	.
O=C(O)CCCN1C(=O)/C(=C/c2ccncc2)SC1=S	.	.	.[12.7 µM]	.	.	.
O=C(Nc1nc(-c2ccc(F)cc2)cs1)C1CCN(C(=O)c2ccc(F)cc2)CC1	.	.	35µM	.	.	.
CCc1ccc(NC(=O)c2ccc3c(c2)C(=O)N(CCOC)C3Nc2ccc(CC)cc2)cc1 (centres undefined)	.	.	.	.	.	.
CCOc1ccc2nc(CN3CCN(Cc4ccsc4)C(CCO)C3)ccc2c1 (centres undefined)	.	?	.[12.7 µM]	.	.	.
Cc1ccc(Nc2nn3c(=O)c4cc5c(cc4nc3s2)OCO5)cc1Cl	/	.	.	/	.	.
CCN1CCN(Cc2ccc(NC(=O)c3ccc(C)c(NC(=O)c4ccc5n[nH]nc5c4)c3)cc2C(F)(F)F)CC1	.	.	.[12.7 µM]	.	.	.
COc1cccc(C(=O)CN2CCN(S(=O)(=O)c3cccc([N+](=O)[O-])c3)CC2)c1	/	.	20µM	.	.	.
Cc1cccc(C)c1OCC(=O)Nc1ncn[nH]1	.	50µM	14µM!	.	?	.
CCC(C)NCCOCCOc1ccc(C)cc1OC (centres undefined)	.	?	11.2µM	.	20µM	?
COc1cc2nc(N(CCCN(C)C)C(=O)c3ccc(S(=O)(=O)N4CCc5ccccc5C4)cc3)sc2cc1OC	.	.	40µM	.	.	.
COc1ccc(Cn2c(=O)[nH]c3cc(C(=O)NCCCN4CCCCCC4)ccc3c2=O)cc1	.	.	56µM	.	14µM	.
O=C(O)CCc1nc2cc(C(F)(F)F)ccc2n(Cc2ccccc2)c1=O	.	.	.	.	.	.
Cc1cccc(NC(=S)NNC(=O)COc2ccc(Cl)cc2Cl)c1	.	.	8.9µM	.	.	.

High-throughput results (PubChem)
